Reference: PubChem BioAssay (Tox21)
Results filed as inconclusive are left out. The source made the active and inactive calls. Calls follow the shape of the dose curve; as a rule, active = well fitted curve in the direction sought with a large enough effect in the repeat runs; inconclusive = weak or mixed curves; inactive = no such curve, though single readings can be large; an effect the other way counts as inactive or inconclusive.

What was measured:
[1] = qHTS RealTime-Glo MT Cell Viability Assay in HepG2 cells - 8 hour (AID 1224873); also: nearly all actives have a fitted effect of over 55% in size
In short: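 HepG2 cells mixed with RealTime-Glo MT reagents (NanoLuc plus cell-permeant prosubstrate) were seeded at 600 cells/well, incubated 5 h at 37 C/5% CO2, then pinned with compounds in DMSO; nonlytic luminescence tracked viability during 40 h treatment.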

[2] = qHTS RealTime-Glo MT Cell Viability Assay in HEK293 cells - 40 hour (AID 1224874); settings: RealTime-Glo luminescence; max response: hits give low values; also: nearly all actives have a fitted effect of over 50% in size
In short: (§1)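 Luminescence, which tracks viable cell number through reduction of the prosubstrate to a NanoLuc substrate, was read over continuous 37 C culture. Cells (600/well) were premixed with reagent and rested 5 h before 23 nL of compound in DMSO was pinned.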

[3] = A CellTox Green Cytotoxicity Assay to monitor cytotoxicity in HEK293 cells - 24 hour (AID 1224875); also: series mostly up to about 77 µM; nearly all actives have a fitted effect of over 45% in size
In short: (§2)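 Fluorescence from a DNA-binding dye excluded by viable cells was measured repeatedly in the same HEK293 wells (600 cells/well) during continuous compound exposure at 37 C. Each assay gives one read point: 0, 8, 16, 24, 32 or 40 h.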

[4] = A CellTox Green Cytotoxicity Assay to monitor cytotoxicity in HepG2 cells - 16 hour (AID 1224876); also: nearly all actives have a fitted effect of over 45% in size
In short: (§3)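 Real-time cytotoxicity: fluorescence of a cell-impermeant cyanine dye binding DNA of dead HepG2 cells, measured repeatedly (0–40 h) during compound exposure at 37 C. Cells seeded 600/well with reagent, dosed after 5 h.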

[5] = qHTS RealTime-Glo MT Cell Viability Assay in HepG2 cells - 32 hour (AID 1224877); also: nearly all actives have a fitted effect of over 55% in size
In short: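 Compound treatment began 5 h after plating HepG2 cells (600/well) with NanoLuc luciferase and prosubstrate. Plates stayed at 37 C for 40 h; luminescence was captured at six time points, 0 h through 40 h.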

[6] = A CellTox Green Cytotoxicity Assay to monitor cytotoxicity in HepG2 cells - 24 hour (AID 1224878); also: nearly all actives have a fitted effect of over 45% in size
In short: as §3

[7] = A CellTox Green Cytotoxicity Assay to monitor cytotoxicity in HepG2 cells - 40 hour (AID 1224879); also: nearly all actives have a fitted effect of over 40% in size
In short: as §3

[8] = qHTS RealTime-Glo MT Cell Viability Assay in HEK293 cells - 0 hour (AID 1224880); also: top concentration of the series differs between compounds; nearly all actives have a fitted effect of over 45% in size
In short: as §1

[9] = A CellTox Green Cytotoxicity Assay to monitor cytotoxicity in HEK293 cells - 32 hour (AID 1224881); also: nearly all actives have a fitted effect of over 40% in size
In short: as §2

[10] = qHTS RealTime-Glo MT Cell Viability Assay in HEK293 cells - 16 hour (AID 1224872); also: top concentration of the series differs between compounds; nearly all actives have a fitted effect of over 50% in size
In short: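 Quantitative high-throughput screen of the Tox21 10K library in HEK293: cells and RealTime-Glo reagents plated together, compound added at 5 h, luminescence monitored through 40 h at 37 C.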
% is scaled to controls: 0 for no effect and ±100 for the full control effect.

N#Cc1c(Cl)cccc1Cl
inactive: Potency [1] | max response [2] 18.9% | Potency [3] | Potency [4] | Potency [5] | Potency [6] | Potency [7] | outcome [8] | Potency [9]

N#CCBr
inactive: Potency [1] | max response [2] 6.36% | Potency [3] | Potency [4] | Potency [5] | Potency [6] | Potency [7] | outcome [8] | Potency [9]

Cc1nnc2n1-c1sc(CCC(=O)N3CCOCC3)cc1C(c1ccccc1Cl)=NC2
inactive: Potency [1] | max response [2] -16.7% | Potency [3] | Potency [4] | Potency [5] | Potency [6] | Potency [7] | outcome [8] | Potency [9]

CCS(=O)(=O)CCSP(=O)(OC)OC
inactive: Potency [1] | max response [2] 10.4% | Potency [3] | Potency [4] | Potency [5] | Potency [6] | Potency [7] | outcome [8] | Potency [9]

C[N+](=O)[O-]
inactive: Potency [10] | max response [2] 18.3% | Potency [3] | Potency [4] | Potency [5] | Potency [7] | outcome [8] | Potency [9]

CCOC(=O)C(c1c(O)c2ccccc2oc1=O)c1c(O)c2ccccc2oc1=O
inactive: Potency [1] | max response [2] 4.14% | Potency [3] | Potency [4] | Potency [5] | Potency [6] | Potency [7] | Potency [9]

CN1CCC(N(Cc2ccccc2)c2ccccc2)CC1
inactive: Potency [1] | max response [2] 0.452% | Potency [3] | Potency [4] | Potency [5] | Potency [6] | outcome [8] | Potency [9]

ClC(Cl)C(Cl)Cl
inactive: Potency [10] | max response [2] 0.239% | Potency [3] | Potency [5] | outcome [8] | Potency [9]

CCCSC(=O)N(CCC)CCC
inactive: Potency [1] | max response [2] 7.77% | Potency [3] | Potency [4] | Potency [5] | Potency [6] | Potency [7] | outcome [8] | Potency [9]

COc1cc2c(cc1OC)[C@@]13CCN4CC5=CCO[C@H]6CC(=O)N2[C@H]1[C@H]6[C@H]5C[C@H]43
inactive: Potency [10] | Potency [3] | Potency [4] | Potency [5] | Potency [6] | Potency [7] | outcome [8] | Potency [9]

O=S(=O)(O)C(F)(F)C(F)(F)C(F)(F)C(F)(F)C(F)(F)C(F)(F)F
inactive: Potency [1] | max response [2] 2.43% | Potency [3] | Potency [4] | Potency [5] | Potency [6] | Potency [7] | outcome [8] | Potency [9]

O=P(O)(Oc1ccccc1)Oc1ccccc1
inactive: Potency [1] | max response [2] 11.6% | Potency [3] | Potency [4] | Potency [5] | Potency [6] | Potency [7] | outcome [8] | Potency [9]

Cc1cnc[nH]1
inactive: Potency [1] | max response [2] -2.47% | Potency [3] | Potency [4] | Potency [5] | Potency [6] | Potency [7] | outcome [8] | Potency [9]

O=C(Cc1ccccc1)OCc1ccccc1
inactive: Potency [1] | max response [2] -18.6% | Potency [3] | Potency [4] | Potency [5] | Potency [6] | Potency [7] | outcome [8]

CCC/C(=N\OCC)C1=C(O)CC(CC(C)SCC)CC1=O (centres undefined)
inactive: Potency [10] | Potency [3] | Potency [4] | Potency [5] | Potency [6] | Potency [7] | outcome [8] | Potency [9]

CSc1nc(N=[N+]=[N-])nc(NC(C)C)n1
inactive: Potency [1] | Potency [3] | Potency [4] | Potency [5] | Potency [6] | Potency [7] | outcome [8] | Potency [9]
